Screen size: about 370,000 compounds; about 4,700 (1.3%) were called active. The full list was thinned out, with actives kept by preference. A number with no mark means an inactive call.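 Rule for the calls: active = inhibition above the plate cutoff, the mean of all test compounds on that plate plus 3 SD (cut at about 35% in these data); inactive = the rest.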
Test: binders of r(CAG) RNA repeats, primary screen, biochemical, fluorescence (AID 651821);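 note: 0% = DMSO alone and 100% = 100 µM mitoxantrone as full dye displacement; higher means more dye released from RNA so lower well fluorescence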
Details: r(CAG) RNA repeat, TO-PRO-1 dye displacement fluorescence; at 3 µM; stronger effect = higher value

| Structure (SMILES) | inhibition |
| --- | --- |
| CC(C)CNc1cccc2c1S(=O)(=O)N[C@H](C)CO2 | 2.72% |
| CC(C)[C@H]1COCCS(=O)(=O)N1Cc1ccccc1-c1cccc2c1sc1ccccc12 | 9.63% |
| O=C(N/N=C/c1cc([N+](=O)[O-])ccc1O)/C(=C\c1cccs1)NC(=O)c1ccccc1 | 32.3% |
| Cc1cc(/C=N/Nc2ccc([N+](=O)[O-])cn2)c(C)n1-c1cccc(C(=O)O)c1 | 47.8% (active) |
| CC(=O)Nc1ccc(NC(=O)c2ccc3c(c2)C(=O)N(c2ccccc2C)C3=O)cc1 | -2.08% |
| COc1ccc(-c2cc(-c3nnc(SCC(=O)Nc4cccc5ccccc45)n3N)[nH]n2)cc1 | 10.7% |
| CCOc1ccc(NC(=O)C(C)N2C(=O)c3ccccc3C2=O)cc1 (centres undefined) | -4.17% |
| Cc1ccc(Cn2cc(CN3[C@@H](C)COc4cc(Br)ccc4S3(=O)=O)nn2)cc1 | 3.68% |
| O=S1(=O)c2c(cccc2N2CCSCC2)Oc2ccccc2CN1Cc1cn(Cc2ccc(F)cc2)nn1 | 8.25% |
| COc1ccc(NS(=O)(=O)c2cc(NC(=O)CC(=O)c3ccc([N+](=O)[O-])cc3)ccc2C)cc1 | 42.4% (active) |
| COc1cccc(-c2coc3cc4oc(=O)c(CC(=O)O)c(C)c4cc23)c1 | 46.5% (active) |
| O=C(CSc1nnc(SCc2ccc(Cl)cc2)s1)N/N=C/c1ccccc1Cl | 5.04% |
| COC(=O)C1=C(C)N(Cc2ccccc2C(F)(F)F)C(=NCc2ccc(C(F)(F)F)cc2)NC1c1ccc(F)cc1 (centres undefined) | 1.68% |
| Cc1cc(O)c(NC(=O)c2ccc(C)c([N+](=O)[O-])c2)cc1C | 4.43% |
| CC(NCC(=O)Nc1cc(Cl)cc(Cl)c1)c1ccccc1 (centres undefined) | -5.58% |
| CCOc1ccc(C(=O)NC2CCN(CC(=O)NCc3cccs3)CC2)cc1 | -7.65% |
| CC(C)c1ccc(Nc2nnc(SCC(=O)c3nnc(-c4ccccc4)o3)s2)cc1 | 50.7% (active) |
| O=C(NCc1ccccc1)[C@@H]1CCCN1C(=O)[C@H]1CCCN1C(=O)c1cccc(Cl)c1 | -1.13% |
| CCCCC(NC(=O)c1cccc(Br)c1)C(=O)O (centres undefined) | 0.46% |
| COc1ccc(N2CCN(CCNS(=O)(=O)c3ccc(Cl)s3)CC2)cc1 | -0.11% |
| Cn1c(CNc2nc(-c3ccccc3)cs2)nnc1SCC(=O)c1ccccc1 | 8.83% |
| Fc1cccc(Cc2c(-c3ccc(Cl)cc3)nc3ccc(Cl)cn23)c1 | 20.9% |

| Structure (SMILES) | inhibition |
| --- | --- |
| C=C(C)CNC(=S)Nc1ccc(S(=O)(=O)Nc2cnc3ccccc3n2)cc1 | 19.2% |
| CC(=O)c1ccc(S(=O)(=O)NCC2CCN(C(=O)C(=O)c3cccs3)CC2)cc1 | 2.35% |
| COc1ccc(OC)c(NC(=O)CSc2nc(-c3ccccc3)cc(=O)[nH]2)c1 | 37.5% (active) |
| CN1CCCCC(NC(=O)C(C)(C)C)C1=O (centres undefined) | 2.33% |
| COc1cccc(CNC(=O)[C@H]2CCCN2C(=O)[C@H]2CCCN2C(=O)c2cc(F)cc(F)c2)c1 | -1.44% |
| COc1ccccc1Cc1c(-c2ccc(F)cc2)nc2ccc(C)cn12 | 6.12% |
| COc1ccc(C(=O)OCCN(C)C2CN(Cc3cn(Cc4cccc(C)c4)nn3)S(=O)(=O)C2)cc1OC (centres undefined) | 0.03% |
| COC(=O)c1cc2c(c3c4cc(F)ccc4n(S(=O)(=O)c4ccccc4)c13)C(=O)N(Cc1ccccc1OC)C2 | 16.2% |
| Cc1cc(C)c(C#N)c(SCc2[nH]nc3c2C(c2ccccc2)C(C#N)=C(N)O3)n1 (centres undefined) | 38.2% (active) |
| COc1ccccc1C(=O)N1O[C@]23C=C[C@]14C[C@@H](O)CC[C@]4(C)C2CC[C@]1(C)[C@@H]([C@H](C)/C=C/[C@H](C)C(C)C)CC[C@H]13 (some centres undefined) | 4.71% |
| Cc1cc(C)c2nc(-c3cccnc3)cc(C(=O)Nc3ccc(S(=O)(=O)Nc4onc(C)c4C)cc3)c2c1 | 80.4% (active) |
| C=CCN=C1NC(c2ccccc2)C(C(=O)OC)=C(C)N1Cc1ccc(C(F)(F)F)cc1 (centres undefined) | 8.06% |
| CCN=C1SC(CC(=O)Nc2ccc(C)cc2)C(=O)N1CC (centres undefined) | -2.97% |
| C=C(C)C1CC23C(=O)C4(C(=O)c5ccccc5)C[C@@]5(C)CCC(CC2C1(C)C)(C4=O)C35OC (some centres undefined) | 8.07% |
| Cc1ccc(-c2nn(-c3ccccc3)cc2/C=C2\SC(=S)N(CCCCCC(=O)O)C2=O)o1 | 48.8% (active) |
| O=C(N[C@H](Cc1ccccc1)C(=O)N1CCCN(Cc2cccs2)CC1)[C@H]1O[C@@H](n2ccc(=O)[nH]c2=O)[C@H](O)[C@@H]1O | 1.68% |
| CCCCCN1CCCCC(NC(=O)C(C)CCC)C1=O (centres undefined) | -0.91% |
| Cc1ccnc(NS(=O)(=O)c2ccc(NC(=O)c3ccc(S(=O)(=O)N4CCOCC4)cc3)cc2)n1 | 12.3% |
| CCOc1ccc(-c2n[nH]c(=S)n2/N=C/c2cc3c(cc2[N+](=O)[O-])OCO3)cc1 | 4.13% |
| CC(=O)c1cc(-c2ccc3ccccc3c2)c(=O)n2c1CCC2 | 5.03% |
| OC(c1ccccc1)c1nc(/C=C/c2ccc(C(F)(F)F)cc2)cs1 (centres undefined) | 3.22% |
| CC(=O)Oc1ccc(N(C(C)=O)S(=O)(=O)c2ccc3ccccc3c2)cc1Br | 2.18% |
